In PubChem BioAssay:
Active and inactive are the calls of the source.

Columns and labels:
Albumin (Bos taurus) = Albumin (Bos taurus) (UniProt P02769); assay: bovine serum albumin binders on microarray, profiling panel, artefact control for SMM control protein annotation, biochemical, small-molecule microarray, Alexa647 label, 635/667 nm fluorescence (AID 1118); details: BSA-A647 binding, fluorescence 635 nm, higher = more signal;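 note: score merges 667 nm emission intensity and signal-to-noise per printed compound spot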
Sequence of Albumin (Bos taurus) (P02769 whole entry, looked up): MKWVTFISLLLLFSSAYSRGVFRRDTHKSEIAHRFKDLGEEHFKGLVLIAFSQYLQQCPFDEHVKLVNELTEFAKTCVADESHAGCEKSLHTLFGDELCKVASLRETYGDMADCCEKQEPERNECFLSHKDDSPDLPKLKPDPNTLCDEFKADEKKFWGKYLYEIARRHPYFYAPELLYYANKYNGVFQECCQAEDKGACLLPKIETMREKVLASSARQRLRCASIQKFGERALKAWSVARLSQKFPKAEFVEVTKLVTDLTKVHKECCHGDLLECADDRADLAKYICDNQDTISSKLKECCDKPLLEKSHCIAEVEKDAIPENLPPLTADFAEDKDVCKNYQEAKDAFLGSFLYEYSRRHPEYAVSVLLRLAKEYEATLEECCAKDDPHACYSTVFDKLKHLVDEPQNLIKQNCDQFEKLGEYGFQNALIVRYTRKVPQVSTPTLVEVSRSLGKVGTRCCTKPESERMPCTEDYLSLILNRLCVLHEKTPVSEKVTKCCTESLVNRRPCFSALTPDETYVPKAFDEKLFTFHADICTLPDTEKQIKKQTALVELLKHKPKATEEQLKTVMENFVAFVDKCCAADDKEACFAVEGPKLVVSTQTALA

[1] = small-molecule microarray binders of probe aXIP, primary screen, biochemical, NeuroSMM set, 635/667 nm fluorescence (AID 1119); details: higher = more signal, called active from +8 up or from −8 down;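 note: probe is the protein aXip251-270 applied at 1 µg/mL to compound-printed slides; binding of probe to printed compounds measured as 667 nm fluorescence plus signal to noise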
[2] = small-molecule binders of probe aNOTCH3, primary screen, biochemical, small-molecule microarray, 635/667 nm fluorescence (AID 1120); details: higher = more signal;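 note: probe is a biotin-tagged antibody raised against NOTCH3 rather than NOTCH3 protein; score merges spot fluorescence near 667 nm with spot signal to noise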
[3] = small-molecule binders of probe aNOTCH2, primary screen, biochemical, small-molecule microarray, 635/667 nm fluorescence (AID 1121); details: higher = more signal;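 note: score merges feature fluorescence read at 667 nm with its signal to noise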
[4] = biological target: Carbonic anhydrase 2 (Homo sapiens) (UniProt P00918); assay: CAII small-molecule binders, profiling panel, biochemical, small-molecule microarray, Alexa647-labelled CAII (AID 1122); details: CAII-A647 binding fluorescence, higher = more signal
[5] = COS7 lysate on small-molecule microarray, probe aHis, 635 nm (AID 1123); details: COS7 cell lysate, fluorescence, higher = more signal;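 note: z-score combines 667nm fluorescence intensity with signal-to-noise per printed compound spot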
[6] = compound binding in COS7 lysate, probe aLAP1, primary screen, cell lysate, small-molecule microarray (AID 1124); details: probe aLAP1, fluorescence, higher = more signal;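 note: lysate comes from COS7 cells expressing LAP1 and is applied at 0.3 µg/mL; score merges spot fluorescence near 667 nm with signal-to-noise over triplicate slides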
Sam68 (KHDRBS1) = assay: Sam68 small-molecule binders, primary screen, biochemical, small-molecule microarray, 635 nm fluorescence (AID 1125); details: small-molecule microarray binding, higher = more signal;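 note: score merges 667 nm channel intensity with signal to noise over triplicate slides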
[7] = test system: Chordin-like protein 2 (CHRDL2); assay: CHRDL2 small-molecule binders, primary screen, biochemical, small-molecule microarray, 635 nm fluorescence (AID 1126); details: small-molecule microarray binding, fluorescence 635 nm; higher = more signal;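 note: printed compound slides probed with Chrdl2 protein at 4 µg/mL for 1 h at 4 C; score merges 667 nm emission intensity with signal to noise over three replicate slides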
[8] = biological target: Concanavalin-A (Canavalia ensiformis) (UniProt P02866); assay: ConA small-molecule binders, primary screen, artefact control for SMM control protein annotation, biochemical, small-molecule microarray, Alexa647 label, 635 nm (AID 1127); details: ConA-A647 binding fluorescence, higher = more signal;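 note: z combines 667 nm emission intensity with signal-to-noise across three replicate slides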
Sequence of Concanavalin-A (Canavalia ensiformis) (P02866 whole entry, looked up): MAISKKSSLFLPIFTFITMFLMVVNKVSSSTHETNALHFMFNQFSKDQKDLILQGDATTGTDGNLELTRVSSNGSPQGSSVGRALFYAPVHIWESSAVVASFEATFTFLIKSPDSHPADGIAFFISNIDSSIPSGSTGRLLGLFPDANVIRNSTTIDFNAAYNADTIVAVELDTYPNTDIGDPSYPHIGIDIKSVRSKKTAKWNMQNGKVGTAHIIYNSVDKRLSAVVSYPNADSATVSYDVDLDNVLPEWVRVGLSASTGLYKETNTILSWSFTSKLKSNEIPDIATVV

[9] = anti-His antibody binders, primary screen, artefact control for SMM control protein annotation, biochemical, small-molecule microarray, 635 nm fluorescence (AID 1128); details: anti-His Alexa647 antibody binding, higher = more signal;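 note: score merges feature fluorescence with signal-to-noise for each printed compound spot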
[10] = test system: Human papillomavirus type 1a E7 protein (residues 1-88); assay: HPV1a E7 small-molecule binders, primary screen, biochemical, small-molecule microarray, residues 1-88, 635 nm (AID 1129); details: small-molecule microarray binding, fluorescence 635 nm; higher = more signal
[11] = biological target: Focal adhesion kinase 1 (Homo sapiens) (UniProt Q05397); assay: small-molecule microarray binders of FAK, primary screen, biochemical, 635/667 nm fluorescence, BSA, DTT (AID 1130); details: PTK2 binding, 635 nm fluorescence, higher = more signal;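 note: composite of spot emission at 667 nm and signal to noise over triplicate slides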
Sequence of Focal adhesion kinase 1 (Homo sapiens) (Q05397 whole entry, looked up): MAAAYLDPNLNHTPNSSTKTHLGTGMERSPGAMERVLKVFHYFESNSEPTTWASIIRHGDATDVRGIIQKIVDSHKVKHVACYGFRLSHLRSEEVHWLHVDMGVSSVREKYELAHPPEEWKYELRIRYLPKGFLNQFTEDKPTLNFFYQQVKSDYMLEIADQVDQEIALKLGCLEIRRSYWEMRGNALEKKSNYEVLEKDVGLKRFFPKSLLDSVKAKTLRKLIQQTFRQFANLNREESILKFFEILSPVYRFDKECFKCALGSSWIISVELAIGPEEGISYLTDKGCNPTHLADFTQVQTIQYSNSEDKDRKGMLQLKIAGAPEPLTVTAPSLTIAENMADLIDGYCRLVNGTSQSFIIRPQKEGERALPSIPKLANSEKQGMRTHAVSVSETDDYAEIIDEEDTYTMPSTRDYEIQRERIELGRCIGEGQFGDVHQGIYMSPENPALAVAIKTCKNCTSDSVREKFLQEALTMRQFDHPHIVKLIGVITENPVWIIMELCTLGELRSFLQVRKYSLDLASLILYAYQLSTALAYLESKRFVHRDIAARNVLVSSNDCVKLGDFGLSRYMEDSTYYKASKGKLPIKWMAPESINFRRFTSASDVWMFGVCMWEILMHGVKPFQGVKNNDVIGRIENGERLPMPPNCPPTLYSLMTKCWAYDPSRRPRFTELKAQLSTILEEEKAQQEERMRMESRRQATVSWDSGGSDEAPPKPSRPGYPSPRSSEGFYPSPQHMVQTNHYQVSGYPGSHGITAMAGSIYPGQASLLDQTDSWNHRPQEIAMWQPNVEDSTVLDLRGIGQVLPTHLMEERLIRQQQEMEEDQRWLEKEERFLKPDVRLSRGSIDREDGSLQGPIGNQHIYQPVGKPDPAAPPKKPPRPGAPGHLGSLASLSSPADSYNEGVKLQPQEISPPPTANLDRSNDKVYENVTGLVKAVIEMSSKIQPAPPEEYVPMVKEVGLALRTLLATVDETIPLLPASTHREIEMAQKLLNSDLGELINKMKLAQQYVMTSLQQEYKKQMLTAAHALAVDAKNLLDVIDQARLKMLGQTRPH

[12] = test system: Fibrinogen (Alexa647-labelled); assay: fibrinogen binders on compound microarrays, profiling panel, artefact control for SMM control-protein annotation, biochemical, small-molecule microarray, 635/667 nm fluorescence (AID 1131); details: fibrinogen-A647 binding fluorescence, higher = more signal;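 note: z-score merges 667 nm fluorescence with per-spot signal-to-noise over triplicate slides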
[13] = biological target: Follistatin (Homo sapiens) (UniProt P19883); assay: follistatin binders on small-molecule microarrays, primary screen, biochemical, small-molecule microarray, 635/667 nm fluorescence (AID 1132); details: FST binding, 635 nm fluorescence, higher = more signal
Sequence of Follistatin (Homo sapiens) (P19883 whole entry, looked up): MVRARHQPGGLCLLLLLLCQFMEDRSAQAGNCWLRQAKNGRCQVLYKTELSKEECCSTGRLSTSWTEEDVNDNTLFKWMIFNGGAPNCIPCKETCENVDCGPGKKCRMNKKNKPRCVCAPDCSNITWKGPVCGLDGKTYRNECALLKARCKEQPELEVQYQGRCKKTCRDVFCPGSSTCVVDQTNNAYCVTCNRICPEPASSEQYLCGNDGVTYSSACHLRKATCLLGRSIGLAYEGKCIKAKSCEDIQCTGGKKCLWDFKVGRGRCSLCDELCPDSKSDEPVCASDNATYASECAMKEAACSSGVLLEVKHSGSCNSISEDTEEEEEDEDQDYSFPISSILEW

[14] = biological target: Fibroblast growth factor 2 (Homo sapiens) (UniProt P09038); assay: FGF2 binders on small-molecule microarrays, primary screen, biochemical, small-molecule microarray, 635/667 nm fluorescence (AID 1133); details: small-molecule microarray binding, FGF2, fluorescence 635/667; higher = more signal
Sequence of Fibroblast growth factor 2 (Homo sapiens) (P09038 whole entry, looked up): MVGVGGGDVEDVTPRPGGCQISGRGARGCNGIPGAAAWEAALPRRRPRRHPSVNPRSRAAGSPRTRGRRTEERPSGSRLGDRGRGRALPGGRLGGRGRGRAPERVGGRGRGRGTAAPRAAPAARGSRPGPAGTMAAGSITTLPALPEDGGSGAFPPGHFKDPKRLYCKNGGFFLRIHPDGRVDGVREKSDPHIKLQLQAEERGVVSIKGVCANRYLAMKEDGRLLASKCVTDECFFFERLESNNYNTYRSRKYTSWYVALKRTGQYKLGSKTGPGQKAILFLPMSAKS

[15] = mitochondrial membrane potential change in A549 cells, profiling panel, cell-based, JC-1 fluorescence, basal, 24 h, 100 nL (AID 1138); details: higher = more signal;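 note: A549 lung adenocarcinoma cells under basal conditions with no added stimulus; test concentration not given here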
Lefty1 = Lefty1 binders on small-molecule microarrays, primary screen, biochemical, small-molecule microarray, 635/667 nm fluorescence (AID 1139); details: small-molecule microarray binding, fluorescence 635/667; higher = more signal
[16] = test system: wheat germ agglutinin (Triticum aestivum), Alexa647-labelled; assay: wheat germ agglutinin binders on compound microarrays, profiling panel, artefact control for SMM control-protein annotation, biochemical, small-molecule microarray, 635/667 nm fluorescence (AID 1140); details: WGA-A647 binding, 635 nm fluorescence, higher = more signal;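 note: score merges 667 nm feature emission with signal to noise over triplicate slides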
[17] = biological target: Luciferin 4-monooxygenase (Photinus pyralis) (UniProt P08659); assay: firefly luciferase enzyme inhibitors, primary screen, biochemical, luminescence, purified enzyme, 2006 set (AID 1141); details: SteadyGlo luminescence, 30 min, higher = more signal, called active from +8 up or from −8 down;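 note: cell-free assay with purified firefly luciferase at 100 ng per well in PBS; test concentration not given here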
Sequence of Luciferin 4-monooxygenase (Photinus pyralis) (P08659 whole entry, looked up): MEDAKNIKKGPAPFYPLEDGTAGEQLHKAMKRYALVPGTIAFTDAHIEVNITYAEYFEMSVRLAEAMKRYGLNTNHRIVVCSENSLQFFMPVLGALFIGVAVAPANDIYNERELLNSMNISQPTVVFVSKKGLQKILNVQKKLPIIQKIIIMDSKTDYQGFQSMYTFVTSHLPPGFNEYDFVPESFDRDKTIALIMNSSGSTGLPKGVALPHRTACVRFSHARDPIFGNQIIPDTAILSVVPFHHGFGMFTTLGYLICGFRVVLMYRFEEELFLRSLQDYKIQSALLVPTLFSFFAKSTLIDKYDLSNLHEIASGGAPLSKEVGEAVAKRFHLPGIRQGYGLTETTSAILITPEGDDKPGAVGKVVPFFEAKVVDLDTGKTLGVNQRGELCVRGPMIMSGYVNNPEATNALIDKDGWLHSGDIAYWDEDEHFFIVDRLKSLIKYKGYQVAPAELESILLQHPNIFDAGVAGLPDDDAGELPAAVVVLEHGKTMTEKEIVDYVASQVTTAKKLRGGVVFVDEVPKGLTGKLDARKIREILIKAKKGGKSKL

Row | SMILES | composite z-score (Albumin (Bos taurus)) | composite Z-score [1] | composite z-score [2] | composite z-score [3] | composite z-score [4] | composite z-score [5] | composite z-score [6] | composite z-score (Sam68 (KHDRBS1)) | composite z-score [7] | composite z-score [8] | composite z-score [9] | composite z-score [10] | composite z-score [11] | composite z-score [12] | composite z-score [13] | composite z-score [14] | z-score [15] | composite z-score (Lefty1) | composite z-score [16] | z-score [17]
1 | CCCCCCc1nc(C2CC2)c(C)c2c1[Si](C(C)C)(C(C)C)OC2 | -1.57 | 0.485 (inactive) | -0.0647 | -0.0942 | -0.364 | -0.641 | -0.35 | -1.28 | 0.63 | -0.693 | -0.095 | -1.51 | -0.695 | -0.687 | -0.0256 | -0.0723 | -0.451 | -0.238 | -0.982 | -0.441 (inactive)
2 | C=CC[C@]1(C(=O)OC)N=C(c2ccc(OCCCO)cc2)O[C@H]1c1ccccc1CN=[N+]=[N-] | -0.573 | 3.17 (inactive) | -0.0598 | 0.122 | 0.206 | 2.41 | -0.0978 | -1.11 | -0.45 | -1.06 | 1.39 | 0.731 | 0.5 | -0.268 | 0.286 | 0.172 | 1.22 | -0.525 | 0.605 | -4.54 (inactive)
3 | CC(=O)NCCCC[C@@H]1NC(=O)[C@@H]2C[C@H](C(=O)NCCCCCNC(=O)CS)[C@H](c3ccc(O)cc3)N2C1=O | -0.0591 | 1.43 (inactive) | -0.282 | -0.203 | 0.497 | 0.534 | -0.377 | -0.0077 | -0.13 | -0.579 | 0.133 | -0.265 | -0.295 | -0.786 | 1.44 | 0.746 | 1.18 | 1.4 | -0.802 | -1.88 (inactive)
4 | CCN1C(C)=C(C(=O)OC)[C@@H](c2ccccc2)N2C(=O)[C@@]3(C(=O)OC)O[C@@]12[C@@H]1C(=O)N(C)C(=O)[C@@H]13 | 0.216 | 0.0523 (inactive) | 0.19 | -0.141 | 0.752 | 0.32 | 0.164 | 0.686 | 1.01 | 0.418 | 1.65 | 0.812 | -0.23 | 0.819 | 0.968 | 0.916 | 0.842 | 0.819 | 1.12 | -0.701 (inactive)
5 | CO[C@H]1COC(=O)[C@H](CCSC)NC(=O)CC=C[C@@H](C)COC(=O)[C@@H](OCc2ccccc2)C=C[C@@H]1C | -1.35 | -0.273 (inactive) | -0.0914 | -0.102 | -0.498 | -0.345 | -0.0638 | 0.51 | 1.51 | -0.623 | -0.155 | -0.762 | -0.36 | -1.22 | 1.18 | 1.46 | 0.676 | 1.63 | -1.02 | -1.12 (inactive)
6 | C[N+](C)(C)CCCCNC(=O)[C@H]1C[C@H]2C(=O)NCC(=O)N2[C@H]1c1cccc(OCCO)c1 | -1.39 | 1.49 (inactive) | 0.147 | -0.112 | 0.454 | 0.961 | 0.258 | 1.05 | 1.45 | 1.12 | 2.81 | 0.279 | -0.0181 | -0.0364 | 1.49 | 1.9 | -0.776 | 1.71 | 0.399 | -0.162 (inactive)
7 | O=C/C=C/c1ccc(/C=C/c2ccccc2)cc1 | -0.435 | -0.738 (inactive) | -0.25 | -0.175 | -0.147 | -0.792 | 0.103 | -1.22 | 0.95 | -0.342 | 1.52 | -0.483 | -0.313 | -1.86 | 0.828 | 0.168 | 1.39 | -0.134 | 0.633 | -3.83 (inactive)
8 | C[C@H]1C2[C@H](Cc3ccccc3)NC(=O)[C@]23C(=O)N[C@H](Cc2ccccc2)C(=O)N[C@@H](Cc2ccccc2)C(=O)NC/C=C\C/C=C/C3[C@@H]2O[C@]12C (stereo not given in full) | 0.992 | 0.448 (inactive) | 0.36 | -0.0942 | 0.742 | 0.0046 | 0.0901 | -0.221 | 0.371 | -1.08 | 0.133 | -0.318 | 0.838 | -1.84 | 0.162 | 0.0748 | 0.298 | -0.0066 | -0.125 | -1.06 (inactive)
9 | C=CCC(OC(C)=O)[C@@H]1[C@@H](N(Cc2cc3ccccc3o2)C(=O)Cc2ccc(F)cc2)c2cc(OCCCO)ccc2N1C(=O)c1ccc(-c2ccccc2)cc1 (stereo not given in full) | -0.182 | -0.765 (inactive) | -0.0881 | 0.0017 | -0.309 | 0.125 | -0.546 | -0.533 | -0.26 | -0.764 | -1.6 | -0.844 | -0.341 | -1.2 | 0.0166 | -0.287 | 2.35 | -0.234 | -0.681 | -1.06 (inactive)
10 | C=CCC1=C[C@H]2[C@H]([C@@H]3C=C[C@]2(CC=C)C(=O)[C@]32CO2)[C@@]2(CO2)C1=O | -0.44 | 0.528 (inactive) | 0.519 | 0.082 | -0.262 | 0.104 | -0.0222 | -0.56 | 1.54 | -1 | -0.131 | -1.2 | -0.263 | -0.571 | 1.45 | 1.45 | 1.84 | 1.58 | -0.0818 | -1.01 (inactive)
11 | O=C(NCc1ccccc1)[C@@]1(CCS(=O)(=O)c2ccccc2)COC(c2ccc(OCCCO)cc2)=N1 | 0.514 | 0.294 (inactive) | 0.291 | 0.0539 | 0.808 | 3.01 | 0.72 | 1.3 | -0.696 | 1.17 | 3.16 | 1.26 | 0.79 | 0.869 | 0.354 | -0.376 | 0.959 | -0.278 | 1.49 | -1.42 (inactive)
